Laboratory results published in PubChem BioAssay (NCATS).
Inconclusive results are not listed. The source made the active and inactive calls. Unless noted, calls follow the shape of the dose curve; as a rule, active = well fitted curve in either direction with a large enough effect (not every such curve was filed as active); inconclusive = small, poorly fitted or top-dose-only effect, or another doubt; inactive = flat fitted curve, though single readings scatter.

What was measured:
[1] = Stat Signaling Pathway (AID 446); settings: ME-180 SIE beta-lactamase reporter, IL-6 stimulated, 5 h; at 38 µM (top of the series) unless noted;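 also: ME-180 cervical cancer cells given 40 pM IL-6 alongside compound; SIE-controlled beta-lactamase reporter measured as 460/530 nm FRET emission ratio; % is scaled to controls: 0 for no effect and ±100 for the full control effect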
Method in brief: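 ME-180 cells carrying a SIE-driven beta-lactamase reporter are stimulated with 40 pM IL-6 for 5 h at 37C in the presence of compound. The 460/530 nm FRET substrate ratio is read after 2.5 h at RT. Data are normalised to 300 pM IL-6 and to 125 nM JAK inhibitor controls.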

[2] = target: Glucocorticoid receptor (Homo sapiens) (UniProt P04150); assay: GR-GFP Redistribution (AID 450;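 active = compounds whose dose series gives a full or clear partial fitted curve of increased nuclear translocation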; also: potency is read from the fitted curve at half-maximal effect); settings: U2OS GR-GFP nuclear translocation, laser cytometry, 2 h
[3] = target: Glucocorticoid receptor (Homo sapiens) (UniProt P04150); assay: GR-EFC Redistribution (AID 451; calls by dose curve; also: potency is read from the fitted curve at half-maximal effect); settings: CHO-K1 GR-EFC translocation, beta-gal luminescence, 2 h
Method in brief: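 CHO-K1 cells stably expressing nuclear-localized β-gal enzyme acceptor and GR fused C-terminally to the enzyme donor fragment; ligand-driven nuclear translocation restores β-gal by complementation. Compounds titrated up to 46 uM final, 2 h at 37 °C; luminescence read.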

[4] = target: 3',5'-cyclic-AMP phosphodiesterase 4B (Homo sapiens) (UniProt Q07343); assay: qHTS Assay for Inhibitors of PDE-IV (AID 607; active = well fitted activation curve with a large enough effect in the main read-out, with a control signal flat, not every such curve was filed as active; also: % of control where 0% means no effect); settings: HEK293 ACTOne CNG channel cells, membrane potential fluorescence; series mostly up to 22.9 µM
Method in brief: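 HEK293 ACTOne cells with CNG channel (1000/well), endogenous PDE4; membrane potential dye, compounds up to 22.9 uM final. Fluorescence Ex 535/Em 590; RO 20-1724 (100 uM final) as reference.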

[5] = target: Mitogen-activated protein kinase 10 (Mus musculus) (UniProt Q61831); assay: JNK3 AlphaScreen Assay (AID 530); settings: JNK3 lysate, c-Jun phosphorylation; series mostly up to 57.1 µM;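 also: kinase came from lysate of stimulated human HepG2 cells; signal reports phosphorylation of biotinylated GST-cJun 1-79 at Ser73 with 10 µM ATP; % is scaled to controls: 0 for no effect and ±100 for the full control effect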
Method in brief: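 Inhibitors reduce antibody binding to phosphorylated biotin-cJun, lowering AlphaScreen luminescence. Lysates from HepG2 cells pre-activated by IL-1beta plus TNF-alpha supplied JNK3; compounds were titrated.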

Glucocorticoid receptor (Homo sapiens), sequence (P04150 whole entry, looked up, the tested form may be a part): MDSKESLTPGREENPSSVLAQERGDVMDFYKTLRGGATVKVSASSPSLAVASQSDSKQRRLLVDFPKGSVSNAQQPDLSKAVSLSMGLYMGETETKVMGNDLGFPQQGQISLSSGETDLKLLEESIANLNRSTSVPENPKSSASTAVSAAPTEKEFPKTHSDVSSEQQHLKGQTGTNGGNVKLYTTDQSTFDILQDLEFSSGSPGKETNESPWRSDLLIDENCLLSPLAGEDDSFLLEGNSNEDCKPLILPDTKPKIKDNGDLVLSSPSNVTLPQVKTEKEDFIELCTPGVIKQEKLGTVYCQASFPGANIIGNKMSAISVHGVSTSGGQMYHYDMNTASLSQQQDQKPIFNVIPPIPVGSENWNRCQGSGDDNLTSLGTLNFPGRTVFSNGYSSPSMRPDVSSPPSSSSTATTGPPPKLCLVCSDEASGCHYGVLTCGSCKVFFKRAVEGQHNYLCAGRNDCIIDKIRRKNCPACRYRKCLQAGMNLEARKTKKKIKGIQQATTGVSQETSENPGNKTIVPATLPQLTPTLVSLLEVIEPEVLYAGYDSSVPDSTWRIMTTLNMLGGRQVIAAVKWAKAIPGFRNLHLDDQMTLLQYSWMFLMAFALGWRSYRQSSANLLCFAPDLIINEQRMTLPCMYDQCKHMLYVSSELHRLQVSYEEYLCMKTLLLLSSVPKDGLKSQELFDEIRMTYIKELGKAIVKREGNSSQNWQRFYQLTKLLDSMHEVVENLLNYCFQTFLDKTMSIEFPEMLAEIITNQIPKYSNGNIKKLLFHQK
3',5'-cyclic-AMP phosphodiesterase 4B (Homo sapiens), sequence (Q07343 whole entry, looked up): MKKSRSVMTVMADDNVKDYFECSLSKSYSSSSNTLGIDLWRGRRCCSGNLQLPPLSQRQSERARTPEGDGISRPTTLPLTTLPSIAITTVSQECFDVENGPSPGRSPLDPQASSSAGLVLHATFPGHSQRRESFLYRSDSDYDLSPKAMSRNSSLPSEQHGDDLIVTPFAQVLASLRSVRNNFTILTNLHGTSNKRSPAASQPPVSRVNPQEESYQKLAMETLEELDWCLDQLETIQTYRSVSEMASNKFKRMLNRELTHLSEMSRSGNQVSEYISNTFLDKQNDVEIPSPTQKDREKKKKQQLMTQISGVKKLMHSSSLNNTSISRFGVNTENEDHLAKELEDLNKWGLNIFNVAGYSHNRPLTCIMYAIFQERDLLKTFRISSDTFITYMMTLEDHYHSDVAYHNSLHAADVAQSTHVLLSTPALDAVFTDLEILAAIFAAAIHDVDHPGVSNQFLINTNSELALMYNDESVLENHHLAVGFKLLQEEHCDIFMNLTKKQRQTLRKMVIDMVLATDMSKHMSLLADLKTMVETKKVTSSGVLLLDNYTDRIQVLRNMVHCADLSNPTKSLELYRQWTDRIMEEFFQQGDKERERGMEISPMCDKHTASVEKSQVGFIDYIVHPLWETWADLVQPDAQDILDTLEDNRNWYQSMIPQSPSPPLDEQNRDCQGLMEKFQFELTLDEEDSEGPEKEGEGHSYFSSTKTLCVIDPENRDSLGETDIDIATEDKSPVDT

C=CCn1c(=O)c2c(nc(-c3ccc(S(=O)(=O)O)cc3)n2C)n(C)c1=O
inactive: activity, negative = inhibition [1] 20.8% | Potency [2] > 46 µM | Potency [3] > 46 µM | Potency [4]

N#CC(C#N)=C(N)/C(C#N)=C/c1ccc(O)cc1
inactive: activity, negative = inhibition [1] 5.06% | Potency [2] > 46 µM | Potency [3] > 46 µM | outcome [5] | Potency [4]

CN[C@H](CC(=O)O)C(=O)O
inactive: activity, negative = inhibition [1] 2.84% | Potency [2] > 46 µM | Potency [3] > 46 µM | outcome [5] | Potency [4]

NCCS(=O)O
inactive: activity, negative = inhibition [1] -6.03% | Potency [2] > 46 µM | Potency [3] > 46 µM | outcome [5] | Potency [4]

Cc1nc(N=Nc2ccc(C(=O)O)cc2)c(COP(=O)(O)O)c(C=O)c1O
inactive: activity, negative = inhibition [1] -19.4% | Potency [2] > 46 µM | Potency [3] > 46 µM | outcome [5] | Potency [4]

Nc1nc2ccc(Cl)cc2c2nc(-c3ccco3)nn12
inactive: activity, negative = inhibition [1] 3.22% | Potency [2] > 46 µM | Potency [3] > 46 µM | outcome [5] | Potency [4]

CC(C)(CO)Cc1cc(C(C)(C)C)c(O)c(C(C)(C)C)c1
inactive: activity, negative = inhibition [1] -24.1% | Potency [2] > 46 µM | Potency [3] > 46 µM | outcome [5] | Potency [4]

NCCCCN=C(N)N
inactive: activity, negative = inhibition [1] -20.8% | Potency [2] > 46 µM | Potency [3] > 46 µM | outcome [5] | Potency [4]

O=S(=O)(c1cccc2c(Cl)cccc12)N1CCCNCC1
inactive: activity, negative = inhibition [1] -1.55% | Potency [2] > 46 µM | Potency [3] > 46 µM | outcome [5] | Potency [4]

CC(N)=O
inactive: activity, negative = inhibition [1] 13.9% | Potency [2] > 46 µM | Potency [3] > 46 µM | outcome [5] | Potency [4]

Nc1ccc(N2C(=O)c3ccccc3C2=O)c(Cl)c1
inactive: Potency [2] > 46 µM | Potency [3] > 46 µM | outcome [5]

NCCCCN
inactive: activity, negative = inhibition [1] -10.8% | Potency [2] > 46 µM | Potency [4]

Oc1cc(O)c2c(c1)O[C@H](c1ccc(O)c(O)c1)[C@@H](O)C2
inactive: Potency [2] > 46 µM | Potency [3] > 46 µM | outcome [5]

CCCc1c(-c2ccc(O)cc2)nn(-c2ccc(O)cc2)c1-c1ccc(O)cc1
inactive: Potency [2] > 46 µM | Potency [3] > 46 µM | outcome [5]

Cn1c(=O)c2[nH]c(C3CCCC3)nc2n(C)c1=O
inactive: Potency [2] > 46 µM | Potency [3] > 46 µM

NOCC(=O)O
inactive: activity, negative = inhibition [1] 4.25% | Potency [2] > 46 µM | Potency [3] > 46 µM | Potency [4]

CSC(=N)N
inactive: activity, negative = inhibition [1] -2.27% | Potency [4]

O=C(O)c1cccnc1C(=O)O
inactive: activity, negative = inhibition [1] -7.1% | outcome [5]

CCCC(=O)NCCc1c2n(c3ccc(OC)cc13)CCCc1ccccc1-2
inactive: Potency [2] > 46 µM | Potency [3] > 46 µM | outcome [5]

N#C/C(=C\c1ccc(O)c(O)c1)C(=O)NCCCNC(=O)/C(C#N)=C/c1ccc(O)c(O)c1
inactive: activity, negative = inhibition [1] -7.91% | Potency [2] > 46 µM | Potency [3] > 46 µM | Potency [4]

N=C(N)c1ccccc1
inactive: activity, negative = inhibition [1] 8.11% | outcome [5] | Potency [4]

O=c1[nH]c2cc(Cl)ccc2c(O)c1-c1ccc(Oc2ccccc2)cc1
inactive: activity, negative = inhibition [1] -10.1% | Potency [2] > 46 µM | Potency [3] > 46 µM | Potency [4]

CCCCCCCCCCCCCCC[C@H](O)[C@H](N)CO
inactive: Potency [2] > 46 µM | Potency [3] > 46 µM | outcome [5]

CCN(c1nc(N)c(C(=O)N=C(N)N)nc1Cl)C(C)C
inactive: activity, negative = inhibition [1] -24.1% | Potency [3] > 46 µM | outcome [5] | Potency [4]

Cc1cc2c(cc1Cl)N(C(=O)Nc1ccnc3ccccc13)CC2
inactive: Potency [2] > 46 µM | Potency [3] > 46 µM | outcome [5]

CC[C@@H]1Cc2cc(O)ccc2C2=C1c1ccc(O)cc1C[C@H]2CC
inactive: Potency [2] > 46 µM | Potency [3] > 46 µM | outcome [5]

CCCOC(=O)c1c(-c2ccccc2)nc(CC)c(C(=O)SCC)c1CCC
inactive: activity, negative = inhibition [1] -19.4% | Potency [2] > 46 µM | Potency [3] > 46 µM | Potency [4]

O=[N+]([O-])c1cccc2c(Br)[nH]nc12
inactive: Potency [2] > 46 µM | Potency [3] > 46 µM

CN(C)S(=O)(=O)c1ccc2c(c1)/C(=C/c1cc3c([nH]1)CCCC3)C(=O)N2
inactive: Potency [3] > 46 µM | outcome [5] | Potency [4]
active: activity, negative = inhibition [1] -60.7%

N#C/C(=C\c1ccc(O)c(O)c1)C(=O)NCCc1ccccc1
inactive: activity, negative = inhibition [1] -24% | Potency [3] > 46 µM | outcome [5] | Potency [4]

COC(=O)[C@H](NC(=O)c1cc(-c2ccccc2)nc2ccccc12)c1ccccc1
inactive: Potency [2] > 46 µM | Potency [3] > 46 µM | outcome [5]
